How the values were obtained:
Assay in all cases: DAPPL (digital affinity profiling via proximity ligation, sequencing); 10 mM Tris-HCl pH 7.5, 50 mM NaCl, 1 mM DTT, 4% glycerol, room temperature, 30 min; GST-TFs on glutathione beads, 16-mer random dsDNA library, 0.1% formaldehyde crosslink after washing; high values mean tight binding
[1] = target: HSF1 (Homo sapiens, UniProt Q00613 1-529); conditions: protein: recombinant; tags: N-terminal GST; chain copies: 3; dsDNA, one strand shown
Summary of the method: (§1)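 Sequencing on an Illumina NextSeq500 followed washing, crosslinking with 0.1% formaldehyde, proximity ligation (BsaI/T4 ligase, 1 h, 37 °C) and PCR amplification of pools that had been incubated for 30 min at room temperature with 200 nmole of a random double-stranded 16-mer DNA library in Tris/NaCl/DTT/glycerol buffer. Each pool held DNA-barcoded human transcription factors, expressed in yeast as GST fusions and captured on glutathione beads, plus a tag-only sample. Binding signal is a hexamer's read frequency for a factor divided by its frequency in the tag-only sample.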

[2] = target: ELF4 (Homo sapiens, UniProt Q99607 1-663); conditions: protein: recombinant; tags: N-terminal GST; dsDNA, one strand shown
Summary of the method: as §1

[3] = target: T1, ELK4 (Homo sapiens, UniProt P28324-2 1-405); conditions: protein: recombinant; tags: N-terminal GST; dsDNA, one strand shown
T1 sequence: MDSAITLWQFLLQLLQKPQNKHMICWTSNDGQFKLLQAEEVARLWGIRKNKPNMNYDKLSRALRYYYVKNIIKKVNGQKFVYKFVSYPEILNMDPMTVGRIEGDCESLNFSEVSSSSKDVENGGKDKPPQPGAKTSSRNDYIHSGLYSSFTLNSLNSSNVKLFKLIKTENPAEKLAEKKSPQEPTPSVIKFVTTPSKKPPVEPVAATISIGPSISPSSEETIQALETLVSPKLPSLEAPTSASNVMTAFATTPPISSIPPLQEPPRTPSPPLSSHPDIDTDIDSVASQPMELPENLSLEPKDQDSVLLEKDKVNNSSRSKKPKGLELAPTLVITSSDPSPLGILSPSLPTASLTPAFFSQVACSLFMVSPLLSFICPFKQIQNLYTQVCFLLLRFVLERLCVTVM
Summary of the method: as §1

[4] = target: T2, ETV2 (Homo sapiens, UniProt O00321 1-342); conditions: protein: recombinant; tags: N-terminal GST; dsDNA, one strand shown
T2 sequence: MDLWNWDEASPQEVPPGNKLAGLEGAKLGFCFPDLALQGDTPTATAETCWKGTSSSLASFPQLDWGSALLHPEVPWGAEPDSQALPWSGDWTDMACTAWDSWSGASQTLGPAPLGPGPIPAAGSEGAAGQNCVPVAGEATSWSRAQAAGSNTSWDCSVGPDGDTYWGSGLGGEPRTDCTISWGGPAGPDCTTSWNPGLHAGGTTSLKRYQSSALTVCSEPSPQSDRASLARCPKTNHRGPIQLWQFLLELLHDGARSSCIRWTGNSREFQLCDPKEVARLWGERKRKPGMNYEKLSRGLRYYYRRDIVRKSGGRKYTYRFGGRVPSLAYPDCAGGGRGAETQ
Summary of the method: as §1

[5] = target: CRX (Homo sapiens, UniProt O43186 1-299); conditions: protein: recombinant; tags: N-terminal GST; dsDNA, one strand shown
Summary of the method: as §1

[6] = target: ETV1 (Homo sapiens, UniProt P50549 1-477); conditions: protein: recombinant; tags: N-terminal GST; dsDNA, one strand shown
Summary of the method: as §1

[7] = target: T3, SPIC (Homo sapiens, UniProt Q8N5J4 1-248); conditions: protein: recombinant; tags: N-terminal GST; dsDNA, one strand shown
T3 sequence: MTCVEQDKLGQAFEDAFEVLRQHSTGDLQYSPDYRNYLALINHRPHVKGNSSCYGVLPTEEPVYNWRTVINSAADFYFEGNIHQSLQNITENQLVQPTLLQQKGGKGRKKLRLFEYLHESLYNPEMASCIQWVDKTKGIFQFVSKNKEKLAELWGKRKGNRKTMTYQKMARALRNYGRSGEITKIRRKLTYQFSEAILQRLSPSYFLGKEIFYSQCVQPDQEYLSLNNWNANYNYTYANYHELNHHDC
Summary of the method: as §1

[8] = target: T4, ETV7 (Homo sapiens, UniProt Q9Y603 1-341); conditions: protein: recombinant; tags: N-terminal GST; dsDNA, one strand shown
T4 sequence: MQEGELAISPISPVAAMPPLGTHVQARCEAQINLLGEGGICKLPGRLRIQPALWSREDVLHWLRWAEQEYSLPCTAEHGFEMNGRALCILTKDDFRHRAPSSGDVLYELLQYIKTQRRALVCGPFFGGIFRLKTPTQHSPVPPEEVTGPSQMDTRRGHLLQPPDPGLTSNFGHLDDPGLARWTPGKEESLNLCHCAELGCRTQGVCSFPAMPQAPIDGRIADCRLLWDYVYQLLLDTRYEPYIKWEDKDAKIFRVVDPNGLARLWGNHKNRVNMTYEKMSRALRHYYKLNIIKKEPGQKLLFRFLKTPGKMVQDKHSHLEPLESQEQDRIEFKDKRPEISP
Summary of the method: as §1

[9] = target: SPI1 (Homo sapiens, UniProt P17947 1-270); conditions: protein: recombinant; tags: N-terminal GST; dsDNA, one strand shown
Summary of the method: as §1

[10] = target: T5, ERF (Homo sapiens, UniProt P50548 1-548); conditions: protein: recombinant; tags: N-terminal GST; dsDNA, one strand shown
T5 sequence: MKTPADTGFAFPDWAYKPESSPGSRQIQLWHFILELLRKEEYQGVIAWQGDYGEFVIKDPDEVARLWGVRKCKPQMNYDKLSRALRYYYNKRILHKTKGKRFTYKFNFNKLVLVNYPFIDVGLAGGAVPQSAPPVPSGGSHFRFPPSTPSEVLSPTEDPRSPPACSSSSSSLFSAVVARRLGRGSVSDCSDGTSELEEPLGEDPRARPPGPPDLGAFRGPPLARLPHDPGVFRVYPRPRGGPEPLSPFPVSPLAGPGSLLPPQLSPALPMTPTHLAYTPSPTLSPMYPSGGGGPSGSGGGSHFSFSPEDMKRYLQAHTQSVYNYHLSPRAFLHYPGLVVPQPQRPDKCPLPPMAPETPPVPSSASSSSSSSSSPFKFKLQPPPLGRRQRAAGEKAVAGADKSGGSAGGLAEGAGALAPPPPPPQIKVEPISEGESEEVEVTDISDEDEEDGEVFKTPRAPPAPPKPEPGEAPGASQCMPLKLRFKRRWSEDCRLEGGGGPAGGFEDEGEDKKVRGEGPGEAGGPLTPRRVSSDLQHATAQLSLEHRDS
Summary of the method: as §1

Chain of HSF1 (Q00613 whole entry, the tested form may be a part): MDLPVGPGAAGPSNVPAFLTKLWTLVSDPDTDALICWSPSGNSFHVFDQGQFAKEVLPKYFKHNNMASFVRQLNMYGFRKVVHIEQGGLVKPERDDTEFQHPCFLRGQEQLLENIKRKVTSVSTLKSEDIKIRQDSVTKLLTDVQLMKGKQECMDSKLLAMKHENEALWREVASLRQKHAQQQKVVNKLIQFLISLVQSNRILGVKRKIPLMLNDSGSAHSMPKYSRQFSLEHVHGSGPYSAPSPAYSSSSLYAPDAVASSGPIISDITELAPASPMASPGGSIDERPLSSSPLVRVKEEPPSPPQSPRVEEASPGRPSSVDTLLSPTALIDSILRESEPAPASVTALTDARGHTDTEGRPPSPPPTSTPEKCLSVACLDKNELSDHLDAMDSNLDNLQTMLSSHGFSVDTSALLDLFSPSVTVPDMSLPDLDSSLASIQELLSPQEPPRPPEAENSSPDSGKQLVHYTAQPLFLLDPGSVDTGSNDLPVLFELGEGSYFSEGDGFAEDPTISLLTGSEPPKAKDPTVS
Chain of CRX (O43186 whole entry): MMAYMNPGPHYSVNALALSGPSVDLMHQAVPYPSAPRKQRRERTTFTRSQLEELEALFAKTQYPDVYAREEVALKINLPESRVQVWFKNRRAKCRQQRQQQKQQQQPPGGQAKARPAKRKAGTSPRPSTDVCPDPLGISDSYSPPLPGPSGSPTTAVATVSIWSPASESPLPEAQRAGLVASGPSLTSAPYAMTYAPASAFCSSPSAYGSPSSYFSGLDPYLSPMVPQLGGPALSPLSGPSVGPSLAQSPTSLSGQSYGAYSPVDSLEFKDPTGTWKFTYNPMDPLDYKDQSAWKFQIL
Chain of ELF4 (Q99607 whole entry): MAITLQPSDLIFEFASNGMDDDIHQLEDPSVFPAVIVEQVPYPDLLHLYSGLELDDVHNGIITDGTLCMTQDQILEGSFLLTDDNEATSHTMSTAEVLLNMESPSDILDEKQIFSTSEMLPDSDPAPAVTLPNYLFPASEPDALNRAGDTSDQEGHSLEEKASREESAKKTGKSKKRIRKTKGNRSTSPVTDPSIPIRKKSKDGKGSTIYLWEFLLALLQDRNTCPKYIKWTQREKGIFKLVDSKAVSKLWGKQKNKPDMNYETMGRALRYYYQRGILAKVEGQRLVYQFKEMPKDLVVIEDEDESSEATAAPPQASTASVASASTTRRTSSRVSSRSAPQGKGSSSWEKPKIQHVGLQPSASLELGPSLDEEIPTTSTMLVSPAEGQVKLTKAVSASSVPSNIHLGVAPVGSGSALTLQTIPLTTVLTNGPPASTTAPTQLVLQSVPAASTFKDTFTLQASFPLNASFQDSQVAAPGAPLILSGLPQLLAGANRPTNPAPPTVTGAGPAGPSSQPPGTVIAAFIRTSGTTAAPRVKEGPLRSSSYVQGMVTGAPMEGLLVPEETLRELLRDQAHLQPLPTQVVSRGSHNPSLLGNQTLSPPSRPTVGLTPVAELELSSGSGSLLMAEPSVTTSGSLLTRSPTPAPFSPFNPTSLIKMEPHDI
Chain of ETV1 (P50549 whole entry): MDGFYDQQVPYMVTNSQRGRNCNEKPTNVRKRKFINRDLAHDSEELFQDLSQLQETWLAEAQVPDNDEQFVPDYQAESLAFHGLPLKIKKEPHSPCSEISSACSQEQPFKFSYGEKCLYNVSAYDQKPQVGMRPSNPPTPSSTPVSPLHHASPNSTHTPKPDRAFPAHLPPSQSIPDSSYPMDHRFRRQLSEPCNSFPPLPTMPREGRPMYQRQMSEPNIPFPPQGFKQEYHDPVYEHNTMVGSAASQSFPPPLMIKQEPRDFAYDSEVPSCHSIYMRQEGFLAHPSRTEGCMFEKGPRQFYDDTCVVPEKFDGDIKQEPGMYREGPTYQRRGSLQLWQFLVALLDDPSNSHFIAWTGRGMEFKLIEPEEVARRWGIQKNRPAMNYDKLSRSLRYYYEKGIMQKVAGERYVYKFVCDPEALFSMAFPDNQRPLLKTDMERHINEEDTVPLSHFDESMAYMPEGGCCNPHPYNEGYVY

AGGGTT
binding signal [1]: 1.02 fold enrichment (6-mer frequency, TF over GST control) | binding signal [2]: 1.03 fold enrichment (6-mer frequency, TF over GST control) | binding signal [3]: 1.14 fold enrichment (6-mer frequency, TF over GST control) | binding signal [4]: 1.03 fold enrichment (6-mer frequency, TF over GST control) | binding signal [5]: 1.06 fold enrichment (6-mer frequency, TF over GST control) | binding signal [6]: 1.01 fold enrichment (6-mer frequency, TF over GST control)

TTGAGA
binding signal [1]: 1.06 fold enrichment (6-mer frequency, TF over GST control) | binding signal [7]: 1.02 fold enrichment (6-mer frequency, TF over GST control) | binding signal [5]: 1.02 fold enrichment (6-mer frequency, TF over GST control)

ATCGCG
binding signal [1]: 1.09 fold enrichment (6-mer frequency, TF over GST control) | binding signal [2]: 1 fold enrichment (6-mer frequency, TF over GST control) | binding signal [3]: 1 fold enrichment (6-mer frequency, TF over GST control) | binding signal [8]: 1.05 fold enrichment (6-mer frequency, TF over GST control)

TCGAAA
binding signal [9]: 1.02 fold enrichment (6-mer frequency, TF over GST control) | binding signal [1]: 2.08 fold enrichment (6-mer frequency, TF over GST control) | binding signal [7]: 1.06 fold enrichment (6-mer frequency, TF over GST control) | binding signal [5]: 1.16 fold enrichment (6-mer frequency, TF over GST control) | binding signal [10]: 1.01 fold enrichment (6-mer frequency, TF over GST control) | binding signal [8]: 1.05 fold enrichment (6-mer frequency, TF over GST control)
